In PubChem BioAssay:
The source made the active and inactive calls.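 The calls were made as follows: active = calcium signal rise more than 3 SD above the low-dose agonist control mean, in both duplicate plates and the primary screen; inactive = the rest.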

Assay: nonspecific potentiation of DAMGO calcium response – cell-based, HEK293 mu-opioid receptor line, counter-screen for TRPC4 allosteric potentiator project, confirmation (AID 449724);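 also: HEK293 cells carrying mu-opioid receptor only with no TRPC4 channel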
Settings: HEK293 mu-opioid receptor cells, Fluo-4 calcium flux, at 10 µM, compound added before EC20 DAMGO stimulus

Structure (SMILES) | outcome
CC(C)c1ccc(NC(=S)N(C)CCc2ccccn2)cc1 | inactive
CCN1CCN(c2ccc(S(=O)(=O)N3CCCCC3)cc2NC(=O)COc2ccccc2)CC1 | inactive
COC(=O)c1ccccc1N=Nc1c(N)[nH][nH]c1=O | inactive
CCc1nc(NCCc2ccccn2)c2nnn(Cc3ccccc3F)c2n1 | inactive
COC(=O)c1ccc(N2CCN(C)CC2)c(NC(=O)COc2ccccc2)c1 | inactive
CCC1(c2ccc(F)cc2)NC(=O)N(CC(=O)c2cc(C)n(C3CC3)c2C)C1=O (stereo not given) | inactive
CCOC(=O)C1(CC2CCCCO2)CCN(Cc2c(C)cc(C)cc2-n2cccn2)CC1 (stereo not given) | inactive
Cc1ccc(Cl)cc1NC(=O)CNCC(c1ccccc1)N(C)C (stereo not given) | inactive
CCOC(=O)C1(CCOc2ccccc2)CCN(Cc2ccc3c(c2)OCCO3)CC1 | inactive
CCOc1ccccc1CN1CCNC(=O)C1CC(=O)N(C)CCc1ccccn1 (stereo not given) | inactive
CN(CCc1ccccn1)C(=O)CC1C(=O)NCCN1Cc1ccccc1C(F)(F)F (stereo not given) | inactive
Cc1ccc(C)c(OCCCCCn2ccnc2)c1 | inactive
O=C(C1CCCN(Cc2ccccc2F)C1)N1CCc2ccccc2C1 (stereo not given) | inactive
CCOC(=O)C1(CCCc2ccccc2)CCN(Cc2cn(CC)nc2C)CC1 | inactive
NCCSc1c(-c2ccc(Cl)cc2)[nH]c2ccccc12 | inactive
CN(C)CCCN(C(=O)c1ccc(C(=O)c2ccccc2)cc1)c1nc2ccc(F)cc2s1 | inactive
COc1ccc(-c2nn(-c3ccccc3)cc2CNCc2cccnc2)c(F)c1 | inactive
Cc1cc(Br)ccc1OCCn1ccnc1 | inactive
C=CCn1c(CCNC(=O)C(C)(C)C)nc2ccccc21 | inactive
Cc1cc(Cl)cc(C)c1OCCCCn1ccnc1 | inactive

Structure (SMILES) | outcome
Cc1sc2nc(CSc3ccccc3)nc(NCCN(C)C)c2c1C | inactive
CCN1CCN(c2c(S(=O)(=O)c3ccc(C)c(C)c3)cnc3ccc(F)cc23)CC1 | inactive
Cc1ccc(C)c(OCCCCn2ccnc2)c1 | inactive
Cc1ccccc1NC(=S)NCCc1ccccn1 | inactive
CN(C)C(CNC(=O)Cc1cccc(C(F)(F)F)c1)c1ccco1 (stereo not given) | inactive
CCOc1ccccc1CN1CCNC(=O)C1CC(=O)NCCc1ccccn1 (stereo not given) | inactive
CCOc1ccc2ncc(C(=O)c3ccc(OC)cc3)c(N3CCN(CC)CC3)c2c1 | inactive
Cc1cc(NC(=O)CN2CCc3ccccc3C2)nc2c1c(=O)oc1ccccc12 | inactive
Cc1ccccc1C(=O)NNC(=S)NC(=O)c1ccccc1 | inactive
CCOC(=O)C1CCCN(C(c2ccccn2)c2c(C)[nH]c3ccccc23)C1 (stereo not given) | inactive
COc1cc(/C=C/C(=O)c2ccc3c(c2)OCO3)cc(Cl)c1O | inactive
CN(C)C(CNC(=O)/C=C/c1cccc(Cl)c1)c1ccccc1 (stereo not given) | inactive
COc1ccc(C(=O)NC(=S)NNC(=O)c2c(-c3ccccc3)noc2C)cc1 | inactive
O=S(=O)(c1ccc(Cl)cc1)N1CCN2CCCC2C1 (stereo not given) | inactive
Cc1ccc(-n2cc(CNCC3CC(=O)N(C4CC4)C3)c(-c3cccc(C)c3)n2)cc1 (stereo not given) | inactive
CCCCCSc1nnc2c(n1)OC(c1cccn1C)N(C(C)=O)c1ccccc1-2 (stereo not given) | inactive
CCCCC(c1nnnn1CC1CCCO1)N1CCN(c2nc3ccccc3s2)CC1 (stereo not given) | inactive
CCN(CCCNS(=O)(=O)c1cc(-c2cc(C)no2)ccc1C)Cc1ccccc1 | inactive
COc1ccc(-c2nc(CN3CCC(C(=O)NC4CCCC4)CC3)c(C)o2)cc1OC | inactive
CCN(CC)CCSc1nc2ccc(OC)cc2[nH]1 | inactive
